Screens from PubChem.
CHO-K1 Ca antag = M1 antagonist counterscreen hit in parental CHO-K1 cells; inhibition, % at 3 µM; AID 602250; ATP-induced calcium, Fluo-8 fluorescence; 360,000 compounds, 0.6% hits;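 active = inhibition above a per-plate cutoff, the plate's mean sample inhibition plus 3 SD, cut at about 24% in these data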;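 also: 0% = DMSO plus EC80 ATP and 100% = DMSO alone without ATP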
M1 ag = agonists of human M1 muscarinic receptor | P11229 | CHO-K1 hM1, Fluo-8 calcium fluorescence, agonist mode; 0% DMSO, 100% acetylcholine EC100 | activation, % at 3 µM | 360,000 compounds, 0.33% hits;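 active = activation above the run's mean compound activation plus 3 SD, cut at about 16% in these data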;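 also: peak over basal fluorescence ratio within a 140 s kinetic read after compound addition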
Target sequence (P11229 whole entry, looked up): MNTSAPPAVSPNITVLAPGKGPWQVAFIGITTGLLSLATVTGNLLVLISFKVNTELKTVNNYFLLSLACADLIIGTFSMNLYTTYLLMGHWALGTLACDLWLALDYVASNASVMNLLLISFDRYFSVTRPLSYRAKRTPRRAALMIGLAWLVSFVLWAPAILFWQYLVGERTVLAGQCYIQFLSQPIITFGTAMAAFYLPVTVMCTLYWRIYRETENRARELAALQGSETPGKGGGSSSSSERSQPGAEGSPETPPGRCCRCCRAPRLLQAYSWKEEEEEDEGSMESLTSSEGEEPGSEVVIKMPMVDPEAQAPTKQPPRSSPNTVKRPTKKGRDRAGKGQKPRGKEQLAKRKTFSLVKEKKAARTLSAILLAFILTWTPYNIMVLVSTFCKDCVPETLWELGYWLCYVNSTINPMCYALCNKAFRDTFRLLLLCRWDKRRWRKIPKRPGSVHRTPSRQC
M1 antag = antagonists of human M1 muscarinic receptor. CHO-K1 hM1, Fluo-8 calcium fluorescence, ACh EC80 antagonist. P11229. inhibition, % at 3 µM. 360,000 compounds, 1.3% hits. AID 588852;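 active = percent inhibition above its own plate's cutoff, namely the mean of that plate's compound wells plus 3 SD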;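 also: peak over basal fluorescence ratio during 140 s after agonist addition; 0% = ACh EC80 plus DMSO and 100% = DMSO alone without agonist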
M1 ag parental = counter-screen for M1 agonists: effect in parental CHO-K1 cells; Fluo-8 calcium fluorescence; scaled to maximal ATP response, vehicle zero; 360,000 compounds, 0.48% hits; activation, % at 3 µM; in the data active = activation above about 15%;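 also: untransfected CHO-K1 host cells lacking M1 receptor as counterscreen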
M1 PAM parental = nonselective activator or artifact in parental CHO-K1 calcium assay; ATP EC20, Fluo-8 calcium fluorescence; 0% at ATP EC20, 100% at ATP max; activation, % at 3 µM; 360,000 compounds, 0.02% hits; AID 602247;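 active = activation above the run cutoff, the mean activation of all test compounds plus 3 SD, cut at about 40% in these data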;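 also: peak over basal fluorescence ratio in a 140 s read after ATP addition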
CHRM1 PAM = human CHRM1 positive allosteric modulation; AID 588819; P11229; activation, % at 3 µM; 360,000 compounds, 0.088% hits; CHO-K1 hM1, Fluo-8 calcium fluorescence, ACh EC20; 0% = ACh EC20, 100% = maximal ACh; in the data active = activation above about 19%, passing the limit was not always enough
* hit, by the source's call; . = no result shown. An excerpt weighted towards active compounds, which were near 2.4% of everything screened.

SMILES	CHO-K1 Ca antag	M1 ag	M1 antag	M1 ag parental	M1 PAM parental	CHRM1 PAM
S=c1[nH]c2cc(Br)cnc2[nH]1	26*	-3	4	1	-12	0
Cc1nc(S(=O)(=O)c2ccc(Cl)cc2)nc2c1CCC2	-11	-3	-14	1	29	7
CCN1/C(=C/c2ccc3ccccc3[n+]2CC)C=Cc2ccccc21	32*	2	48*	6	-1	-11
CC(C)(C)C(=O)NC(=S)NNC(=O)c1ccc(Cl)cc1Cl	59*	117*	87*	119*	-32	-24
CSc1ccc(S(=O)(=O)N2CCN(Cc3ccc4c(c3)OCO4)CC2)cc1	0	-14	-1	0	20	-11
CC(C)(C)NC(=O)COC(=O)c1c2c(nc3ccccc13)CCC2	14	-6	31*	9	-13	-22
CSc1nsc(SCC(=O)Nc2ccc(Br)cn2)n1	-13	-7	-14	0	10	0
CN(c1ccccc1C(=O)Nc1ccc(S(=O)(=O)N2CCOCC2)cc1)S(=O)(=O)c1ccccc1	11	-11	43*	1	-12	-27
O=C(Cn1c(-c2ccccn2)nc2ccccc21)N/N=C/c1ccccn1	30*	0	14	4	-14	-8
COc1c(Cl)cc(C(=O)Nc2ccccc2C(=O)O)cc1Cl	4	3	-3	1	8	3
S=C(Nc1ccc(Oc2ccccc2)cc1)NC1CCCCCC1	6	-5	29*	6	6	-24
O=C(c1cc2ccccc2o1)N1CCCCCC1	-6	-6	-26	0	12	5
Cc1[nH]c2ccccc2c1C(C[N+](=O)[O-])c1cccc(O)c1 (configuration not stated)	6	-1	37*	7	-1	-13
O=C(NCC(=O)N1CCN(Cc2ccc3c(c2)OCO3)CC1)c1ccccc1F	-14	0	2	1	1	0
Cc1cccc(C)c1NC(=O)N1CCC(c2nc3ccccc3o2)CC1	-8	-6	28*	1	-8	-15
O=C(c1ccc2nc[nH]c2c1)N1CCN(c2cccc(Cl)c2)CC1	1	-3	2	5	-9	-2
CCn1nccc1C(=O)Nc1cc(Cl)ccc1Cl	-8	-5	-20	2	24	9
O=S(=O)(NC1CCCC1)c1ccc(S(=O)(=O)N2CCc3ccccc32)cc1	7	-3	25	16*	4	-15
O=C(COC(=O)c1cc([N+](=O)[O-])ccc1NCCO)Nc1ccc2c(c1)OCO2	1	-3	-3	2	7	5
CN1CCN(C2=Cc3ccccc3Sc3cc(F)c(F)cc32)CC1	-4	-6	70*	2	20	-21
O=C1CCCN1c1ccc(S(=O)(=O)N2CCCCC2)cc1	-7	-11	-6	3	9	0
COc1ccccc1Cn1c(C)c(C(=O)NCc2cccc(C)c2)sc1=O	22	-8	1	0	0	3
CN1CCN(C2=Cc3cc(Cl)ccc3Sc3cc(F)ccc32)CC1	0	-5	82*	2	25	-25
COc1ccc(C(=O)N2CCC(C(=O)c3c(C)cc(C)cc3C)CC2)cc1	-2	0	0	4	6	-1
O=c1c([N+](=O)[O-])c(N2CCOCC2)c2ccccc2n1-c1ccccc1	-11	-2	-7	0	16	11
SMILES	CHO-K1 Ca antag	M1 ag	M1 antag	M1 ag parental	M1 PAM parental	CHRM1 PAM
O=C(c1ccc2c(=O)n3c(nc2c1)CCCCC3)N1CCN(C(c2ccccc2)c2ccccc2)CC1	-29	-14	79*	0	11	-34
Cn1c(=Nc2ccc(N3CCOCC3)cc2)ccc2ccccc21	0	-6	48*	0	-4	-13
CC1(c2ccc([N+](=O)[O-])cc2)NC(=O)N(CC(=O)c2ccc3c(c2)OCO3)C1=O (configuration not stated)	7	37*	-1	30*	-15	1
CCc1nc(SCc2cccnc2)c(C#N)cc1C	-15	-6	-15	1	18	11
CS(=O)(=O)N1CCN(C(=O)c2cc(-c3ccncc3)nc3ccc(Cl)cc23)CC1	5	3	31*	5	3	-14
CCc1ccc(-c2nc(CSCC(=O)N3CCN(c4ccccn4)CC3)c(C)o2)cc1	29*	0	14	6	-7	-10
O=C1c2cccc3c(N4CCCCC4)ccc(c23)C(=O)N1c1ccccc1O	30*	40*	44*	36*	-7	-13
Cc1cc2ccccc2n1CCNC(=O)C(C)(C)C	8	-4	33*	1	-5	-14
O=C(CCl)Nc1ccccc1Sc1ccccc1	24*	-7	17	0	-6	-13
COc1ccc(-c2csc(N(CCCN(C)C)C(=O)c3ccccc3C)n2)cc1	-12	-9	14	3	16	-16
Cc1noc(C)c1C(=O)NCCC1=CCCCC1	-5	-6	-3	0	15	-2
O=C(Nc1ccc(Oc2ccccc2)nc1)C1CCN(Cc2cccc(F)c2)CC1	8	3	-1	24*	-2	3
OC(CNC1Cc2ccccc2C1)c1ccccc1 (configuration not stated)	-18	16*	-3	2	3	3
O=C(Nc1ccc2c(c1)OCO2)c1ccc2sc([C@H]3C[C@H](O)[C@@H](CO)O3)nc2c1	-4	3	-24	0	12	28*
Cc1onc(-c2c(Cl)cccc2Cl)c1C(=O)c1c[nH]c(C(=O)NCCCN2CCOCC2)c1	2	-6	76*	1	18	-22
CCOC(=O)[C@]12CCC=C1N(Cc1ccccc1)C(=O)[C@H](CC(=O)NCc1cccc3ccccc13)C2	-19	.	.	2	20	.
O=C(OCCC12CC3CC(CC(C3)C1)C2)c1ccc(NCc2cc(O)ccc2O)cc1	-5	13	-11	0	-6	35*
CCOc1ccc(C2C(C#N)=C(N)Oc3cc(C)n(Cc4ccco4)c(=O)c32)cc1OC (configuration not stated)	5	-1	-5	0	-3	6
NS(=O)(=O)c1ccc(CCNC(=O)c2ccc3c(c2)N(Cc2ccccc2)CCS3)cc1	-2	0	37*	6	5	-14
